The nature of the assay: compound effects on multiple myeloma cell viability – MM1S, calcein-AM fluorescence, 48 h, basal, profiling panel (AID 1165). Also: test concentration not given here. Conditions: higher = more signal.
Regarding `CO[C@H]1COC(=O)CC=C[C@H](C)[C@H](OC)COC(=O)[C@@H](C)NC(=O)CC=C[C@@H]1C`, the z-score was 0.0674.
The result for `CCOC(=O)[C@H](Cc1ccccc1)NC(=O)CCC1CC(OC(=O)NCCc2ccc(F)cc2)CC2(CCCC(COC(=O)NCc3cccc(C(F)(F)F)c3)O2)O1` (stereo partly specified) reads -0.0822; that for `CCOC(=O)NN=C1C[C@@H](O)[C@@H](O)[C@@H]2[C@@H]3C(=O)N(c4ccc(F)cc4F)C(=O)[C@@H]3CC[C@H]12`, 0.593; that for `C[C@]12CCC3c4ccc(OCC5CO5)cc4CCC3C1CC[C@@H]2O` (stereo partly specified), -2.59.
On to `CCOC(=O)CCN1C(=O)[C@H]2[C@H]3[C@H](O)[C@H](O)CC(=NOCC=C(C)CCC=C(C)C)[C@@H]3CC[C@H]2C1=O`, for which the z-score was 0.232.
Take `CCOC(=O)[C@H](Cc1ccccc1)NC(=O)CCC1CC(OC(=O)NCc2cccc3ccccc23)CC2(CCCC(COC(=O)NCCOc3ccccc3)O2)O1` (stereo partly specified): the z-score was 0.992.
Regarding `CCOC(=O)[C@H](Cc1ccccc1)NC(=O)CCC1CC(OC(=O)NCc2ccc3c(c2)OCO3)CC2(CCCC(COC(=O)NCCc3ccc(Cl)cc3)O2)O1` (stereo partly specified), the z-score is -0.845.
Take `O=C(NN=C1C[C@@H](O)[C@@H](O)[C@@H]2[C@@H]3C(=O)N(Cc4ccccc4)C(=O)[C@@H]3CC[C@H]12)OCc1ccccc1`: the z-score is 0.881.
`C[C@@H]1CC[C@H]2C(=O)O[C@@H](CN=[N+]=[N-])CN2[C@H]1c1ccc(Br)cc1`: the z-score was -3.04.
For the molecule `COC(=O)CC=C[C@@H](C)[C@@H](C=NOC[C@@H](O)[C@H]1O[C@@H]2OC(C)(C)O[C@@H]2[C@H]1O)OC`, the z-score was -0.952.
For `CC(CCN1CCCc2nc(C)c(C)cc21)=NO[C@H](C)c1cn([C@@H]2COC[C@H]2O)nn1`, the z-score is -0.674.
The result for `CC(C)(C)N1C(=O)[C@H]2[C@H]3[C@H](O)[C@H](O)CC(=NNC(=O)OCc4ccccc4)[C@@H]3CC[C@H]2C1=O` reads 0.0671; that for `COc1cccc([C@H]2Oc3ccc(OC)cc3C(=NO[C@@H](C)c3cc(-c4c(C)cc(C)cc4C)no3)[C@@H]2O)c1`, -1.38; that for `O=C1C2=CC[C@H]3C(=O)N(C[C@@H]4CCCO4)C(=O)[C@H]3[C@H]2[C@H](O)[C@@H]2O[C@H]12`, -3.11.
To `CCOC(=O)[C@H](Cc1ccccc1)NC(=O)CCC1CC(OC(=O)NCc2cccc3ccccc23)CC2(CCCC(COC(=O)NCCc3ccc(Cl)cc3)O2)O1` (stereo partly specified) belongs 0.248; to `COC(=O)[C@H](C)NC(=O)CCC1CC(OC(=O)NCc2cccc3ccccc23)CC2(CCCC(COC(=O)NCc3cccc(C(F)(F)F)c3)O2)O1` (stereo partly specified), -3.11; to `COC(=O)[C@H](C)NC(=O)CCC1CC(OC(=O)NCc2cccc3ccccc23)CC2(CCCC(COC(=O)NCCOc3ccccc3)O2)O1` (stereo partly specified), -3.37.
To `CCOC(=O)CCN1C(=O)[C@H]2[C@H]3[C@H](O)[C@H](O)CC(=O)[C@@H]3CC[C@H]2C1=O` belongs -0.885; to `C#CCCCON=C1[C@H]2CCn3c(=O)n(Cc4cc5c(cc4Cl)OCO5)c(=O)n3[C@H]2[C@H](O)[C@@H]2O[C@H]12`, -0.0822.
On to `COC(=O)[C@H](C)NC(=O)CCC1CC(OC(=O)NCCc2ccc(F)cc2)CC2(CCCC(COC(=O)NCCc3ccccc3OC)O2)O1` (stereo partly specified), for which the z-score was 0.636.
The result for `CCOC(=O)[C@H](Cc1ccccc1)NC(=O)CCC1CC(OC(=O)NCc2ccc3c(c2)OCO3)CC2(CCCC(COC(=O)NCCOc3ccccc3)O2)O1` (stereo partly specified) reads 0.322; that for `CCOC(=O)CCN1C(=O)[C@H]2[C@H]3[C@H](O)[C@H](O)CC(=NNC(=O)OCC)[C@H]3CC[C@H]2C1=O`, -2.14.
Turning to `CCN1C(=O)[C@H]2[C@H]3[C@H](O)[C@H](O)CC(=NOCC[C@@H]4C=C[C@H](OC(C)=O)[C@@H](COC(C)=O)O4)[C@@H]3CC[C@H]2C1=O`, the z-score was 0.0566.
To `O=C1C2=CC[C@H]3C(=O)N(c4ccc(F)cc4F)C(=O)[C@H]3[C@H]2[C@H](O)[C@@H]2O[C@H]12` belongs -0.486; to `COc1ccc(O[C@H]2C=C[C@@H](c3ccccc3)O[C@@H]2COC(=O)CCC(C)=NOC[C@@H](O)COCc2ccco2)cc1`, -1.89.
The result for `O=C1C[C@@H](O)[C@@H](O)[C@@H]2[C@@H]3C(=O)N(C4CCCCC4)C(=O)[C@@H]3CC[C@@H]12` reads -0.0357; that for `CC(CCC(=O)OC[C@H]1O[C@H](C#Cc2ccccc2)C=C[C@@H]1Oc1ccc(C)cc1)=NOC[C@@H](C)[C@H](OCc1ccccc1)C(C)C`, -1.44; that for `CC(C)CON=C1C[C@@H](O)[C@@H](O)[C@@H]2[C@@H]3C(=O)N([C@@H](C)c4ccccc4)C(=O)[C@@H]3CC[C@@H]12`, -0.79.
Turning to `O=C1[C@H]2[C@H]3[C@H](O)[C@H](O)CC(=NO[C@@H]4O[C@H](CO)[C@@H](O)[C@H](O)[C@H]4O)[C@H]3CC[C@H]2C(=O)N1c1ccc(F)cc1F`, the z-score was 0.0224.
To `COC(=O)[C@@H]1CC[C@H](C)[C@@H](c2ccc(C)cc2)N1C(=O)c1ccc(C=NOC[C@H]2O[C@H](c3ccccc3)C=C[C@@H]2Oc2ccc(OC)cc2)cc1` belongs 0.248.
The result for `COC(=O)CC=C[C@@H](C)[C@@H](C=NOC[C@@H](O)COCc1ccco1)OC` reads 0.195; that for `CC(C)(C)N1C(=O)[C@H]2[C@H]3[C@H](O)[C@H](O)CC(=NOC[C@@H](O)COCc4ccco4)[C@@H]3CC[C@H]2C1=O`, 0.268; that for `C#CCCCON=C1C[C@@H](O)[C@@H](O)[C@@H]2[C@@H]3C(=O)N(C[C@@H]4CCCO4)C(=O)[C@@H]3CC[C@H]12`, 0.266.
As to `CCOC(=O)[C@H](CC(C)C)NC(=O)CCC1CC(OC(=O)NCCc2ccc(F)cc2)CC2(CCCC(COC(=O)NCCOC)O2)O1` (stereo partly specified), the z-score was 0.695.
To `CCOC(=O)[C@H](Cc1ccccc1)NC(=O)CCC1CC(OC(=O)NCCc2ccc(F)cc2)CC2(CCCC(COC(=O)NCCC(C)C)O2)O1` (stereo partly specified) belongs 0.243; to `CC(C)=CCCC(C)=CCON=C1C[C@@H](O)[C@@H](O)[C@@H]2[C@@H]3C(=O)N(C4CCCCC4)C(=O)[C@@H]3CC[C@H]12`, -2.9.

Values taken from PubChem BioAssay.
